Results: PubChem BioAssay AID771 (SRMLSC, 2007)
The campaign covered roughly 3,300 compounds. About 55 (2%) were called active. The sample holds actives, similar compounds and a random draw of the others, so the mix is not that of the screen.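 Rule for the calls: active = growth inhibition above 90%, meaning viable cell count by imaging cut by more than 90% versus vehicle controls; inactive = growth inhibition below 90%.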

Test: HT29 colon tumor cell growth inhibition, primary screen, imaging, high content imaging, 48 h, CellTiter-Glo (AID 771);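 for condensed nuclei: condensed means Hoechst nuclear area under control median minus 1.5 SD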
Settings: HCS imaging cell count, at 10 µM, stronger effect = higher value; for condensed nuclei: measured here: percent cells with condensed nuclei
[1] = measured here: ATP CellTiter-Glo viability inhibition

SMILES	growth inhibition	growth inhibition [1]	condensed nuclei
COC(=O)Nc1nc2ccc(Sc3ccccc3)cc2[nH]1	90.4% (active)		42%
COc1cccc(-c2nc(N3CCN(Cc4ccccc4)CC3)c3ccccc3n2)c1O	-8.14% (inactive)	0.87%	2.41%
CN1CCc2c(C#N)c(N3CCCCC3)nc(NCc3ccccc3)c2C1	94.8% (active)	84.9%	19.2%
CCOc1c(C)cc2[nH]c(CCC(=O)O)nc2c1C	26.2% (inactive)	7.89%	2.92%
O=C(CCN1CCc2ccccc2CC1)c1ccc2c(c1)OCCO2	18.3% (inactive)	14.1%	1.32%
CN(C1CCS(=O)(=O)C1)S(=O)(=O)c1cccc2nsnc12 (stereo not given)	-12.3% (inactive)	2.06%	8.15%
C[C@]12CC[C@@H]3c4ccc(O[C@@H]5O[C@H](C(=O)O)[C@@H](O)[C@H](O)[C@H]5O)cc4CC[C@H]3[C@@H]1C[C@@H](O)[C@@H]2O	-7.06% (inactive)		1.8%
Brc1ccc2c(c1)CNc1c(ncnc1N1CCOCC1)O2	45.1% (inactive)	12.2%	0.48%
CCN1CCc2c(C#N)c(N3CCCCC3)nc(NCc3ccccc3)c2C1	-17.2% (inactive)	20.2%	3.42%
CCOc1ccc(C2C(C#N)=C(N)SC(N)=C2C#N)cc1OC	25.3% (inactive)	1.94%	0.7%
COc1ccc(C(=O)CSC2=C(C#N)C3(CCCCC3)C(C#N)=C(N)N2)cc1	27% (inactive)	4.09%	7.53%
CCOC(=O)c1[nH]c2ccc(F)cc2c1N=C(C)N(CC)CC	-6.13% (inactive)	-22.6%	2.07%
Fc1ccc2[nH]c3c(N4CCSCC4)ncnc3c2c1	38.7% (inactive)	37.9%	4.52%
CNCCCN1c2ccccc2CCc2ccccc21	95.8% (active)		13.8%
Cc1occc1C(=O)OCC(=O)Nc1ccc(F)cc1	41.9% (inactive)	18.1%	4.91%
N#CC1(c2ccccc2)CCC(=NO)CC1 (stereo not given)	-54.8% (inactive)	-7.61%	1.75%
Cc1ccc2nc(NCc3ccccc3)[nH]c2c1	87.6% (inactive)	67.4%	19.4%
CN1CCN(CCC(=O)N2c3ccccc3Sc3ccc(Cl)cc32)CC1	55.5% (inactive)	-11.6%	2.4%
COC(=O)CSc1nc2sc3c(c2c(=O)n1C1CCCCC1)CCN(C)C3	31.7% (inactive)	-21.3%	4.17%
c1ccc(CN2CCN(c3ncnc4c3[nH]c3ccccc34)CC2)cc1	89.4% (inactive)	57.3%	10.8%
CCCOC(=O)CSC1=C(C#N)C(c2ccc3c(c2)OCO3)CC(=O)N1 (stereo not given)	75.6% (inactive)	56.6%	7.29%
CCN(CC)C(=O)CSC1=C(C#N)C(c2ccco2)C(C(=O)OCCOC)=C(C)N1 (stereo not given)	25.5% (inactive)	20.6%	3.61%
CC(NCCc1ccc(O)cc1)C(O)c1ccc(O)cc1 (stereo not given)	-16.3% (inactive)		2.5%
COc1cccc2c(=O)c(SC(F)(F)C(F)C(F)(F)F)c(C)[nH]c12 (stereo not given)	91.7% (active)	63.5%	11.3%
N#Cc1ccc(-c2ccc(OCC(O)Cn3nnc4ccccc43)cc2)cc1 (stereo not given)	10.4% (inactive)	-1.94%	1.87%

SMILES	growth inhibition	growth inhibition [1]	condensed nuclei
Fc1ccccc1-c1nc(NCCCN2CCOCC2)c2ccccc2n1	40% (inactive)	34.1%	7.24%
COCCOC(=O)C1=C(C)NC(SCC(=O)NC(C)(C)C)=C(C#N)C1c1ccco1 (stereo not given)	34.7% (inactive)	-24.4%	3.96%
CCCCOC(=O)CSC1=C(C#N)C(c2ccc3c(c2)OCO3)CC(=O)N1 (stereo not given)	-15.7% (inactive)	-8.71%	2.23%
Cc1cccc(OCc2nc(C)cc(=O)[nH]2)c1	37.9% (inactive)	1.04%	2.19%
CN1CCN(c2ncnc3c2[nH]c2ccc(F)cc23)CC1	64.5% (inactive)	10%	2.81%
C=CCn1c(N)c(C(=O)Nc2ccccc2)c2nc3ccccc3nc21	90.9% (active)	90.8%	18.1%
COC(=O)c1[nH]c(C)c(/C(O)=C2\C(=O)C(=O)N(CCN3CCOCC3)C2c2ccccc2OC)c1C (stereo not given)	15.6% (inactive)	7.04%	1.6%
CCC1(C)Cc2ccccc2-c2nc(NCCO)n(-c3ccccc3)c(=O)c21 (stereo not given)	60.4% (inactive)	4.3%	2.11%
CCCCC(=O)NC(Nc1ccc(C)cn1)(C(=O)OCC)C(F)(F)F (stereo not given)	-56.4% (inactive)	-18.7%	2.76%
O=C1[C@@H]2[C@H](C(=O)N1O)[C@H]1C=C[C@@H]2C1	1.8% (inactive)	-19.1%	1.79%
CCCc1cc(NCCCCO)n2c(nc3ccccc32)c1C#N	41.5% (inactive)	6.57%	2.71%
COc1ccccc1N1CCN(C2CCN(C(=O)c3cccs3)CC2)CC1	32% (inactive)	11.2%	4.31%
Clc1ccc(-n2ncc3c(NCc4ccco4)ncnc32)cc1	92.3% (active)	76.5%	19.6%
N#CC1=C(N)NC(SCc2ccc(Cl)cc2)=C(C#N)C12CCCCC2	79.6% (inactive)	70.5%	17.1%
CCOC(=O)CSC1=C(C#N)C(c2ccc3c(c2)OCO3)CC(=O)N1 (stereo not given)	90.1% (active)	66.1%	12.2%
OC(CCN1CCCC1)(c1ccccc1)C1CCCCC1 (stereo not given)	57.7% (inactive)		7.95%
CCC1(C)Cc2c(sc3c2c(=O)n(C)c2nnc(SCC(=O)c4ccc(Cl)cc4)n32)CO1 (stereo not given)	0.56% (inactive)	9.73%	13.8%
Cc1ccc2[nH]c3c(N4CCOCC4)ncnc3c2c1	42.1% (inactive)	15.8%	0.48%
CC1(C)Cc2nc(N)c(C(=O)NCCO)cc2CO1	-4.53% (inactive)	-20.8%	3.27%
CN(C)S(=O)(=O)Nc1ccc(NS(=O)(=O)N(C)C)c(S(=O)(=O)c2ccccc2)c1	17.4% (inactive)	-14.5%	2.1%
CCCCOc1ccc(C)cc1CN(CCO)CCO	-4.82% (inactive)	1.6%	1.37%
C=CCOC(=O)C1=C(C)NC(SCC(=O)N(CC)CC)=C(C#N)C1c1ccccc1 (stereo not given)	54.1% (inactive)	3.16%	4.29%
COCc1cc(=O)[nH]c(Nc2nc3ccccc3o2)n1	89.2% (inactive)	76.3%	2.5%
Cc1cccc(OCC(=O)N2CCC(N3CCOCC3)CC2)c1	-31.7% (inactive)	-31.1%	0.89%
CCN1CCc2c(C#N)c(NCc3ccccc3)nc(NCCO)c2C1	-5.72% (inactive)	1.65%	1.53%

SMILES	growth inhibition	growth inhibition [1]	condensed nuclei
C=CCN(C(=O)CCC(=O)O)C1CC(=O)N(c2ccc(OC)cc2)C1=O (stereo not given)	-35.5% (inactive)	-24.9%	1.95%
Cn1c(=O)c2c3c(sc2n2c(SCC(=O)c4ccc(Cl)cc4)nnc12)COC(C)(C)C3	-42.1% (inactive)	-20.9%	0.75%
COCCNc1oc(-c2ccc(C)cc2)nc1C#N	11.6% (inactive)	-12.3%	2.76%
COC(=O)c1[nH]c2cc(OC)ccc2c1NC(=O)CCN1CCCC(C)(C)C1	5.81% (inactive)	8.79%	1.83%
CCOc1ccc(C2C(C(=O)c3ccc(C)o3)=C(O)C(=O)N2CCCN(CC)CC)cc1 (stereo not given)	17% (inactive)	0.35%	1.26%
Oc1ccccc1-c1nc(NCCN2CCOCC2)c2ccccc2n1	83.2% (inactive)	73.4%	16.5%
COC(=O)c1cccc(Nc2cc(C)nc(-c3ccccc3O)n2)c1	91.6% (active)	77.4%	8.33%
c1ccc2c(c1)[nH]c1c(N3CCN(C4CCCCC4)CC3)ncnc12	58.7% (inactive)	2.53%	3.08%
CC1CN(C2CCN(C(=O)c3ccccc3)CC2)CC(C)O1 (stereo not given)	92.5% (active)	-44.3%	3.65%
O=C(NCCCn1ccnc1)c1cccnc1	-11.4% (inactive)	-30.1%	2.67%
CCOc1cc2nc(-c3ccc(OC)c(OC)c3)nc(N3CCOCC3)c2cc1OC	97.2% (active)	90%	39.3%
CCCc1nnc(NC(=O)c2c(O)c3c([nH]c2=O)CCCC3)s1	-9.28% (inactive)	-32.6%	7.28%
CC(NC(=O)c1ccc(=O)oc1)c1ccccc1 (stereo not given)	53.4% (inactive)	-2.53%	5.45%
Fc1ccc2[nH]c3c(N4CCN(Cc5ccc6c(c5)OCO6)CC4)ncnc3c2c1	97.9% (active)	92.8%	29%
Cc1c(=O)n(OCc2c(F)cccc2F)c2ccccc2[n+]1[O-]	7.92% (inactive)	2.47%	2.94%
Cc1ccc(CNC(=O)c2cc3c(=O)n4ccccc4nc3n(Cc3ccco3)c2=N)cc1	38.7% (inactive)	10.6%	1.03%
N#CC1=C(N)NC(SCc2ccc(F)cc2)=C(C#N)C12CCCCC2	95.4% (active)	69.3%	27.3%
COc1ccc(C(=O)NCCCCCC(=O)O)cc1OC	5.72% (inactive)	3.37%	1.69%
CCN1CCc2c(C#N)c(NCc3ccccc3)nc(N(CC)CC)c2C1	-3.81% (inactive)	-0.65%	2.33%
Cc1ccc2[nH]c3c(N4CCN(Cc5ccc6c(c5)OCO6)CC4)ncnc3c2c1	94.2% (active)	91.8%	25.3%
Fc1ccc2[nH]c3c(N4CCN(c5ccccc5)CC4)ncnc3c2c1	81.6% (inactive)	84.2%	29.2%
Cc1cc(CC(=O)O)c(C)cc1CC(=O)O	-42% (inactive)	-0.43%	2.43%
CCN(CC)c1ccc2cc(-c3nnc(-c4ccncc4)o3)c(=O)oc2c1	100% (active)	-8.56%	1.36%
COc1ccc(OCC(=O)N2CCN(C(=O)c3cccc4ccccc34)CC2)cc1	-1.2% (inactive)	-3.25%	2%
N#CC1=C(SCC(=O)c2ccc(Br)cc2)NC2=C(C(=O)CCC2)C1c1ccco1 (stereo not given)	68.9% (inactive)	54.1%	7.14%
